Bioassay records from PubChem.
aSyn rescue: qHTS of alpha-syn Inhibitors; Yeast expressing alpha-synuclein, growth rescue, BacTiter-Glo, 24 h; Potency, µM (doses to about 46.1 µM), for the others: top-dose growth rescue (activation), most hits filed as activators; actives 0.14% (n = 370,000); note: % of control where 0% means no effect; nearly all actives have a fitted effect of over 65% in size
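Galactose-induced alpha-syn yeast (OD600=0.02, raffinose-pregrown) + pinned cpd, 24 hr, 30 deg C; growth by BacTiter-Glo luminescence. Growth restoration scores as activation.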
A-T KAP1 phos: qHTS Assay for Identifying a Potential Treatment of Ataxia-Telangiectasia | F2112 A-T fibroblasts, KAP-1 phosphorylation AlphaLISA; neocarzinostatin DNA damage 30 min before lysis | actives 0.19% (n = 320,000) | Potency, µM (highest dose often 57.5 µM), without a hit: at the top dose activation, hits mostly activators | AID 485349, 2010; note: % of control where 0% means no effect; nearly all actives have a fitted effect of over 45% in size
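hTERT-immortalized A-T patient fibroblasts (F2112), 500 cells/well in OPTI-MEM, 1% FBS, got compounds for 60 min, then NCS for 30 min at 37C. Lysates were then assayed for phospho-KAP-1 by AlphaLISA (anti-pKAP1 donor, anti-KAP1 acceptor beads), 6 hr at 25C.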
Abeta rescue: qHTS for compounds that reverse cellular toxicity of Amyloid beta (A-beta) peptide in yeast: Primary Screen. AID 1347071, 2019. actives 0.063% (n = 410,000). yeast expressing A-beta42, growth rescue, OD600, 48 h; response scale: 0% DMSO, 100% iron-clioquinol control. Potency, µM (series often up to 46.1 µM), most hits filed as activators; note: nearly all actives have a fitted effect of over 55% in size
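Yeast A-beta toxicity model in growth medium with pinned compounds, 48 h at 30 C; growth read as absorbance at 600 nm. Normalized to FeCl3/clioquinol equimolar mix (positive) and DMSO (negative).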
TDP43 rescue: qHTS of TDP-43 Inhibitors; TDP-43 expressing yeast growth rescue, BacTiter-Glo, 24 h; Potency, µM (titrated, usually from 46.1 µM), for inactives: top-dose growth rescue (activation), most hits filed as activators; actives 1.8% (n = 410,000); AID 652104, 2013; note: % of control where 0% means no effect; nearly all actives have a fitted effect of over 50% in size
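Luminescence from BacTiter-Glo reports growth of TDP-43-expressing yeast after 24 hr at 30 deg C with compound. Cells were raffinose-pregrown to mid-log, then seeded in galactose medium at OD600=0.02.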
Glioma ERSR ind: qHTS for Inducers of the Endoplasmic Reticulum Stress Response (ERSR) in Human Glioma: qHTS; U87-MG GRP78 promoter luciferase reporter, 16 h; Potency, µM, without a hit: at the highest dose activation, hits mostly activators; actives 0.02% (n = 420,000); AID 602332, 2012; note: series mostly up to about 76 µM; % of control where 0% means no effect; nearly all actives have a fitted effect of over 35% in size
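Stably transfected U87-MG glioma cells carrying a GRP78-based luciferase sensor; 16 h compound incubation. Luminescence end-point read 10 min after Bright-Glo addition at room temperature.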
Mito fusion yeast: qHTS Assay for Small Molecule Inhibitors of Mitochondrial Division or Activators of Mitochondrial Fusion | S. cerevisiae fusion-defective mutant growth rescue, CellTiterGlo 48 h | Potency, µM (highest dose often 46.1 µM), without a hit: at the top dose growth rescue (activation), most hits filed as activators | actives 0.23% (n = 320,000) | AID 485298, 2010; note: % of control where 0% means no effect; nearly all actives have a fitted effect of over 45% in size
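Growth-rescue viability read-out: after 48 h at the non-permissive 37C in glycerol/ethanol YPEG, yeast mitochondrial fusion mutants are measured by CellTiterGlo luminescence; compounds (23 nl pinned per well) restoring growth score as division inhibitors or fusion activators.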
The depositor's hits bear a star; i = inactive; ? = inconclusive; . = no result given; ! = not confirmed by another sample. Shown are actives, neighbours in structure and some others; about 2.1% of the full set was active somewhere. Calls come from the whole dose curve; as a rule, active = well fitted curve in the direction sought with a large enough effect; inconclusive = small, poorly fitted or top-dose-only effect, or another doubt; inactive = no such curve, though single readings can be large; an effect the other way counts as inactive or inconclusive. Potency is the fitted concentration of half-maximal effect.

SMILES	aSyn rescue	A-T KAP1 phos	Abeta rescue	TDP43 rescue	Glioma ERSR ind	Mito fusion yeast
O=C(O)CCc1ccc(-c2ccc(Br)cc2)o1	-43.8%	4.7%	i	3.16µM*	3.8%	5.1%
COc1ccc(/C=C/C(=O)c2ccc(C)c([N+](=O)[O-])c2)cc1O	-55.1%	14.4%	i	22.4µM*	-15.1%	11.0%
Cc1cccc(NC(=O)c2cccc(S(=O)(=O)N(C)C3CCCCC3)c2)n1	11.5%	.	i	20µM*	0.5%	.
COc1ccc([N+](=O)[O-])cc1NC(=O)C(C)OC(=O)/C=C/c1ccco1 (stereo unspecified)	-10.3%	-12.5%	i	25.1µM*	-5.5%	13.8%
COc1cccc(CN2CCN(C(=O)c3oc4c(F)cccc4c3C)CC2=O)c1	1.5%	-0.3%	i	20µM*	0.9%	3.0%
COc1cc(NC(C)=O)c2ncccc2c1NC(C)=O	1.0%	35.5µM*	i	-13.8%	-1.2%	4.5%
O=C(c1cccc(F)c1F)N1CCOc2ccc(CN3CCC(Oc4cccnc4)CC3)cc2C1	.	.	.	.	-0.9%	.
O=C1C=C(NC2=CC3OC(c4ccccc4)OCC3OC2=O)CCC1 (stereo unspecified)	17.8µM*	?	i	12.6µM*	-6.2%	-1.2%
O=C(CSc1ncnc2sc3c(c12)CCCC3)c1ccccc1	-8.1%	.	i	-1.7%	5.8%	4.0%
COc1cccc(C2=NO[C@@H]3C(=O)N(Cc4ccccc4)C(=O)[C@H]23)c1OC	-0.9%	12.4%	i	12.6µM*	-4.7%	-4.3%
Cc1cc(NC(=O)CSc2nnc(Nc3ccccc3C)s2)no1	8.0%	0.0%	i	1.5%	-2.7%	0.7%
COc1ccc2oc(-c3ccccc3)c(C(N)=O)c2c1	0.6%	34.5%	i	12.6µM*	1.7%	0.8%
OC(C1=C/C(=C\c2ccncc2)c2ccccc21)c1ccncc1 (stereo unspecified)	.	.	.	.	-2.5%	.
Cc1c(C(=O)O)cnc2cc(-c3ccc(Cl)cc3)nn12	-4.1%	-2.1%	i	3.55µM*	-3.5%	-0.2%
Cc1cccc(OCC(=O)Nc2cc(Cl)ccc2-n2cncn2)c1C	?	-0.6%	i	-8.3%	-1.4%	13.3%
CC(=O)N1CCc2c(sc3c2c(=O)n(Cc2ccccc2)c(=O)n3Cc2ccccc2F)C1	.	.	i	17.1%	-0.5%	.
O=C(Nc1ccccc1)c1c(F)cccc1F	-16.2%	9.7%	i	-4.0%	0.3%	1.0%
NC(=O)C1CCN(C(=S)c2ccc(-c3ccc(Br)cc3)o2)CC1	-5.5%	-0.4%	i	-8.0%	1.7%	0.9%
O=C(Nc1nc2c(F)cccc2s1)c1ccc(S(=O)(=O)N2CCOCC2)cc1	-0.3%	.	i	13.9%	-1.2%	.
COC1=C(C(=O)O)N2C(=O)[C@@H](NC(=O)C(N)C3C=CCC=C3)[C@H]2SC1 (stereo partly specified)	.	.	.	.	-2.0%	.
CN(C)c1ccc(-c2cc(NC=O)c3ncc(-c4ccc(F)c(Cl)c4)n3c2)cc1	-6.1%	.	i	22.4µM*	3.1%	.
Cc1ccc(NC(=O)CCNS(=O)(=O)c2ccc3c(c2)CCCC(=O)N3)cc1	-0.9%	.	i	-1.0%	-0.1%	.
O=C(O)c1cccnc1Nc1cccc(C(F)(F)F)c1	-90.8%	2.6%	i	1.4%	?	18.4µM*!
O=[N+]([O-])c1cc(S(=O)(=O)Nc2ccccc2)ccc1N1CCN(c2ccccc2)CC1	1.1%	-0.5%	i	14.7%	0.1%	20µM*
COc1ccc(C(=O)OCc2cc(=O)n3c(C)csc3n2)cc1F	6.8%	-9.7%	i	14.7%	1.5%	?
SMILES	aSyn rescue	A-T KAP1 phos	Abeta rescue	TDP43 rescue	Glioma ERSR ind	Mito fusion yeast
CC(C)c1ccc(NC(=O)Cn2cc(S(=O)(=O)Cc3ccccc3Cl)c3ccccc32)cc1	.	.	i	6.7%	-3.2%	.
O=S(=O)(NCCc1csc(-c2cccnc2)n1)c1ccc2c(c1)OCCO2	-20.5%	0.3%	i	21.7%	0.3%	-5.1%
O=[N+]([O-])c1cccc(S(=O)(=O)NCC2CC3CCC2C3)c1 (stereo unspecified)	15.2%	16.7%	i	11.2µM*	-1.7%	0.3%
CC(C)c1ccc(C2CC(c3ccc(Br)cc3)=NN2C(N)=S)cc1 (stereo unspecified)	-13.2%	-0.5%	10µM*	-6.4%	3.0%	?
NC(=O)c1ccc(-c2ccc(Br)cc2)o1	-0.2%	-9.2%	i	12.6µM*	6.7%	-2.1%
c1ccc(-c2nc3ccccc3[nH]2)cc1	-27.6%	-3.7%	i	0.9%	-2.7%	-13.3%
O=C(COC(=O)CCc1ccccc1)Nc1cc([N+](=O)[O-])ccc1F	0.2%	-3.0%	i	5.5%	-3.7%	-4.9%
O=[N+]([O-])c1cc(S(=O)(=O)Nc2ccccc2)ccc1Nc1ccccc1	12.8%	.	?	12.6µM*	-3.5%	.
OC(c1ccc(F)c(F)c1)c1nc(-c2csc3ccccc23)cs1 (stereo unspecified)	-59.3%	.	i	15.8µM*	-6.5%	.
O=C(Nc1cc(C(=O)NC2CCOCC2)c2c(c1)ncn2C1CCCC1)c1ccccc1	.	.	.	.	-2.3%	.
COc1cc(=O)n2c(c1C(=O)N(C)Cc1nonc1C)CCN(Cc1ccc(F)cc1)CC2	.	.	.	.	-2.0%	.
COc1ccc(C(=O)/C=C/Nc2ccc([N+](=O)[O-])cc2C)c(OC)c1	-8.4%	0.4%	i	-15.7%	0.8%	-0.6%
COc1ccc(-c2nc(CCNS(=O)(=O)c3ccc4c(c3)OCCO4)cs2)cc1	-16.1%	4.0%	i	12.6µM*	0.0%	2.4%
O=C(O)c1ccc2c(c1)C1C=CCC1C(c1cc3c(cc1Br)OCO3)N2 (stereo unspecified)	4.5%	1.8%	i	?	-7.1%	11.2µM*
COc1ccccc1NC(=S)NC12CN3CN(CN(C3)C1)C2	5.4%	-2.8%	i	14.4%	-4.5%	6.7%
Cc1ccc(C2CC2c2n[nH]c(=S)n2-c2cccc(Cl)c2)cc1 (stereo unspecified)	9.1%	1.2%	i	35.5µM*	-2.8%	5.3%
O=C(Nc1cccc(C(F)(F)F)c1)c1sc(Cl)nc1C(F)(F)F	-23.0%	-6.9%	10µM*	12.6µM*	-3.9%	3.1%
CCn1c2ccccc2c2cc(/C=N/NC(=O)c3ccccc3)ccc21	5.3%	0.3%	i	11.2µM*	-5.7%	2.8%
COc1ccc(C(=O)c2sc(Nc3ccccc3)nc2N)cc1	-3.2%	3.0%	i	2.3%	6.0%	-2.7%
